The list is not random: actives were taken first. Their share in the collection is about 2.3%.
697 NFkB inh: inhibitors of PMA/ionomycin-induced NF-kB reporter, 697 cells, primary screen, B-cell NF-kB inhibitor project, cell-based, luminescence, uHTS | inhibition, % at 4 µM | 697 B-cell NF-kB luciferase reporter, 16 h | AID 435022, 2010 | actives 0.33% (n = 330,000); in the data active means inhibition above about 35%
Gli-Sufu antag: Gli-Sufu pathway antagonists, primary screen, luciferase luminescence, Sufu-KO-LIGHT cells, uHTS | Sufu-KO-LIGHT fibroblasts, Gli luciferase reporter luminescence | inhibition, % at 5 µM | actives 0.74% (n = 340,000) | AID 588413, 2011;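 active means inhibition above about 55%, limit read from the data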
TRPM1 prom inh: inhibitors of MITF-dependent TRPM1 promoter reporter, primary screen, cell-based, SK-MEL-5, single point, luciferase | SK-MEL-5 TRPM1 promoter luciferase, 24 h | actives 0.83% (n = 330,000) | inhibition, % at 12.5 µM;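 active means mean inhibition across replicates of 60% or more, whatever share of single replicates reaches that level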
Shn3 inh set2: reduction of Shn3 3'UTR firefly luciferase signal, primary screen, Schnurri-3 inhibitor project, cell-based, Clone20 osteoblasts, set 2 | Clone20 osteoblast Shn3 3'UTR firefly luciferase, 24 h | actives 0.52% (n = 360,000) | inhibition, % at 12.5 µM;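 active means mean inhibition of at least 75% with every replicate also reaching 75%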
Jurkat NFkB inh: inhibitors of induced NF-kB luciferase reporter, primary screen, TCR NF-kB activation inhibitor project, cell-based, luminescence, uHTS | AID 435003, 2010 | Jurkat, PMA/ionomycin-induced NF-kB luciferase reporter | inhibition, % at 4 µM | actives 0.53% (n = 330,000); in the data active means inhibition above about 50%
EBV LMP1 NFkB: EBV LMP1-driven NF-kappaB luciferase reporter inhibitors, primary screen, cell-based, luminescence, single point; LMP1-induced NF-kappaB luciferase reporter cells; inhibition, % at 12.5 µM; actives 0.69% (n = 350,000); in the data active means inhibition above about 41%
Gli antag conf: Gli-SUFU pathway antagonists, confirmation, single concentration, luciferase luminescence, Sufu-KO-LIGHT cells; shares compounds with Gli-Sufu antag; Gli luciferase reporter; inhibition, % at 5 µM; actives 40% (n = 2,500); AID 602428, 2012;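 active means mean inhibition at 5 µM reaching about 45%, limit read from the data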
Gli cytotox: cytotoxicity in Sufu-KO-LIGHT cells, confirmation, cytotoxicity control for Gli-SUFU antagonist project, cell-based, ATP luminescence, single concentration. shares compounds with Gli-Sufu antag. cytotoxicity, % at 5 µM. actives 32% (n = 2,500). AID 651994, 2013;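 active means mean cytotoxicity at 5 µM above about 25%, limit read from the data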;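 further: cells exposed to compound overnight for roughly 16 to 18 hours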
Wnt3a counter: Wnt3a reporter signal inhibition, confirmation, counter-screen for Gli-SUFU antagonist project, Wnt-LIGHT cells, luminescence, single concentration; shares compounds with Gli-Sufu antag; Wnt3a-driven luciferase reporter; inhibition, % at 6.25 µM; actives 20% (n = 2,500); AID 651995, 2013;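 active means mean inhibition above about 25%, limit read from the data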
A number is an active result; – = inactive; ? = inconclusive; · = no result given.

SMILES | 697 NFkB inh | Gli-Sufu antag | TRPM1 prom inh | Shn3 inh set2 | Jurkat NFkB inh | EBV LMP1 NFkB | Gli antag conf | Gli cytotox | Wnt3a counter
c1nc(N2CCOCC2)c2c3c(sc2n1)CCCC3 | – | – | – | – | – | – | · | · | ·
CC(C)CCc1noc(CN(C)CCC2CCOCC2)n1 | – | – | – | – | – | – | · | · | ·
CN(c1nc(-c2ccccc2)cs1)C1CCS(=O)(=O)C1 (stereo not drawn) | – | – | – | – | – | – | · | · | ·
CN1/C(=C\C(=S)NC(=O)c2ccc([N+](=O)[O-])cc2)C(C)(C)c2ccccc21 | – | 61.8 | – | – | – | – | – | – | 25.8
O=S(=O)(/N=C(\Sc1ccc(Cl)cc1)c1ccccc1)c1ccccc1 | – | – | – | – | – | – | · | · | ·
COc1ccc(-n2nnc3c(SCC(=O)NCc4ccco4)ncnc32)cc1 | – | 97.8 | – | – | – | – | – | – | –
N#CC1C=Cc2c(ccc3ccccc23)N1C(=O)c1ccccc1 (stereo not drawn) | · | – | 65.2 | – | · | – | 61.0 | 57.3 | –
CC1=C(C(=O)OC(C)C)C(c2ccccc2)NC(=O)N1C (stereo not drawn) | – | 57 | – | – | – | – | – | – | –
O=C(Cn1cnc2ccccc21)Nc1cccc(S(=O)(=O)N2CCCC2)c1 | – | – | – | ? | – | – | 53 | – | –
CC(=O)Nc1ccc(S(=O)(=O)NC2=NCN(CCOC(=O)c3ccccc3)CN2)cc1 | – | – | – | – | – | – | · | · | ·
CC(C)c1ccc(/C=N/Nc2cc(N3CCOCC3)nc(N3CCOCC3)n2)cc1 | – | – | – | – | – | – | · | · | ·
Cc1nnc(NCc2ccncc2)c2ccccc12 | – | – | – | – | – | – | – | – | –
O=C(c1ccc(=O)[nH]n1)N1CCN(S(=O)(=O)c2ccc3ccccc3c2)CC1 | – | 63 | – | – | – | – | – | – | –
COc1ccc(Nc2nc(-c3c(C)nc4ncccn34)cs2)cc1 | · | 71 | – | – | · | – | 75 | 66 | –
COc1ccc(CN(C)CC(=O)Nc2sc3c(c2C#N)CCC3)c(OC)c1 | – | – | – | – | – | – | · | · | ·
Cn1c(=O)[nH]c(=O)c2c1nc(N1CCNCC1)n2Cc1ccccc1 | – | – | – | – | – | – | · | · | ·
C[C@]12c3[nH]c4ccccc4c3CCN1C(=O)C(CC(=O)NCCc1ccccn1)C[C@@H]2C(=O)N1CCCCC1 (stereo partly drawn) | – | – | – | – | – | – | · | · | ·
CCN(Cc1ccncc1)C(=O)c1cccc(S(=O)(=O)N2CCCCC2)c1 | – | 95 | – | – | – | – | – | – | –
C=C(C)CSc1nc2sc3c(c2c(=O)n1C1CCCCC1)CCN(C)C3 | – | 58 | – | – | – | – | 47 | 25 | –
O=C(COC(=O)/C=C/c1cccc(Cl)c1)NC1CCCC1 | – | · | – | – | – | – | · | · | ·
CCOC(=O)N1CCN(C(=O)CSc2ccc3nnc(-c4ccncc4)n3n2)CC1 | – | 58.9 | – | – | – | – | – | 33.1 | –
Cc1onc(-c2ccccc2Cl)c1C(=O)NCc1cccnc1 | – | – | – | – | – | – | · | · | ·
Cc1cc([N+](=O)[O-])nn1CC(=O)N/N=C/c1ccccc1Br | – | – | – | – | – | – | · | · | ·
C=CCSc1nnc(NC(=O)c2cccc(S(=O)(=O)N(C)c3ccccc3)c2)s1 | – | 74.4 | – | – | – | – | – | – | –
